A selection: hits, their analogues and other compounds. The true share with any hit is near 21%.
Cycloheximide cs: counter-screen for Shiga toxin inhibitors: cycloheximide protein synthesis inhibition; cell reporter, cycloheximide protein synthesis inhibition counterscreen; AID 2314; actives 12% (n = 300,000); max response, %; in the data active = max response mostly above about 13%, no sharp cut-off; inactive = mostly below about 14%; also: read at 38.3 µM for the half of the compounds with a filed dose; 0% is about no effect
Shiga toxin inh: blocks Shiga toxin action in Vero cells. Vero cells, Shiga toxin protein synthesis inhibition reporter. inhibition, % at 38.7 µM. actives 9.2% (n = 290,000); in the data active = inhibition mostly above about 28%, no sharp cut-off; inactive = mostly below about 43%; also: 0% is about no effect
Pf growth 48h: inhibits P. falciparum growth in the first generation, 48 h | P. falciparum luciferase growth in erythrocytes, 48 h | AID 504832 | actives 5.9% (n = 310,000) | Potency, µM (top dose mostly 28.7 µM), inactives show at the highest dose activity change, negative = inhibition, usual class: inhibitors; also: potency is read from the fitted curve at half-maximal effect; % is scaled to controls: 0 for no effect and ±100 for the full control effect
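First compound was added to culture medium, then infected red cells at 0.1% parasitemia and 2% hematocrit (final). After incubation at 37 C under 5% CO2, luciferase detection reagent was dispensed and light output recorded.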
HCV inh: blocks hepatitis C virus; actives 3.4% (n = 340,000); Potency, µM (highest dose often 41.8 µM), for the others: at the top dose activity change, negative = inhibition, most hits filed as inhibitors; AID 651820; Huh7.5.1 HCVcc-Cre infection, luciferase reporter, 44 h; also: potency is read from the fitted curve at half-maximal effect; % is scaled to controls: 0 for no effect and ±100 for the full control effect
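Antiviral activity was scored by luciferase reporter output from cells infected with HCVcc-Cre (~0.5 moi) in presence of compound, 44 h infection period, cells seeded 1,000/well 4 h prior.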
HCMV antiviral: blocks human cytomegalovirus replication | activity change, negative = inhibition, % at 57.5 µM | actives 4.5% (n = 410,000) | HFF cells, HCMV-luciferase reporter, 72 h; stronger effect = lower value; in the data active = activity change below about -60%; inconclusive = no clear call, values can overlap the other calls; inactive = above about -39%; also: % is scaled to controls: 0 for no effect and ±100 for the full control effect
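Inhibition of viral replication was scored as loss of reporter luminescence in HFFs infected with HCMV-luciferase (MOI 1 PFU/cell) for 72 h; compounds tested at 2 doses, normalized to buffer and Salinomycin controls.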
Pf growth 96h: inhibits malaria parasite growth, 96 h; P. falciparum luciferase reporter growth, 96 h; Potency, µM (series often up to 28.7 µM), inactives show at the top dose activity change, negative = inhibition, actives largely listed as inhibitors; actives 6.9% (n = 320,000); AID 504834; also: potency is read from the fitted curve at half-maximal effect; % is scaled to controls: 0 for no effect and ±100 for the full control effect
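Plates of compound plus infected erythrocytes (2% hematocrit, 0.05% parasitemia final) incubate 96 hours, 37 C, 5% CO2. Detection reagent added; reduced luminescence from the parasites' luciferase reporter flags inhibition.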
* = called active by the depositor; ? = inconclusive; . = no result shown. Unless noted, calls follow the shape of the dose curve; as a rule, active = well fitted inhibition curve with a large enough effect; inconclusive = small, poorly fitted or top-dose-only effect, or another doubt; inactive = no such curve, though single readings can be large or run the other way.

SMILES	Cycloheximide cs	Shiga toxin inh	Pf growth 48h	HCV inh	HCMV antiviral	Pf growth 96h
CNC(=O)c1cc2n(n1)CCCN(Cc1ccc(F)cc1)C2=O	.	.	.	.	-12	.
Nc1nc(-c2ccc(Cl)cc2)nnc1-c1ccc(Br)cc1	52*	96*	87%	8%	-5	122%
COC(=O)c1cc(/C=C/c2ccccc2)[nH]n1	20*	25*	62%	7%	-4	-93%
C/C=C/c1ccc(OCCCCOc2ccccc2F)c(OC)c1	4	6	2%	?	4	?
COc1ccc(-n2ncc(C(=O)Nc3ccc(C)cc3Cl)c2C2CCN(C(=O)OC(C)(C)C)CC2)cc1	.	.	.	.	0	.
COc1ccc(CNC(=O)Cc2c(C)c3ccc(O)cc3oc2=O)cc1	.	.	.	.	5	.
[O-][N+]1=c2ccc(Nc3ccccc3)cc2=NC12CCCCC2	51*	89*	9.3µM*	?	?	.
CCN1CCN(c2nc(-c3ccncc3)nc3ccccc23)CC1	-4	-9	9.3µM*	.	.	7.4µM*
CC1Cc2cc(S(=O)(=O)NCCC(=O)N(C)Cc3ccccc3)ccc2N1C(=O)C1CC1 (stereo unspecified)	15	-2	?	-13%	-23	-9%
COC(=O)C(CCSC)NC(=O)Cn1ncc2c(=O)oc3ccc(C)cc3c21 (stereo unspecified)	-2	-2	24%	9%	17	15µM*
CN1C(C(=O)NC(C)(C)C)=CC(c2ccc3c(c2)OCO3)=NS1(=O)=O	.	.	.	.	-8	.
C(=C\c1cc(/C=C/c2ccccc2)ncn1)/c1ccccc1	71*	82*	61%	6%	78	?
COc1cccc(CN2CC(C(=O)N(C)Cc3[nH]c4ccccc4c3C)CCC2=O)c1 (stereo unspecified)	-1	-1	-21%	-4%	61	19%
Cc1ccc(NC(=O)NCCc2ccc(S(N)(=O)=O)cc2)cc1	-3	-19	-5%	0%	5	?
Cc1cccc(S(=O)(=O)N2CCN(Cc3ccc4c(c3)OCO4)CC2)c1	-3	-9	16%	6%	-26	0.74µM*
Oc1ccccc1C1=Nc2ccccc2N=C(c2ccco2)C1	13*	24	-4%	-15%	?	6%
CCOc1ccc(NC(=O)Cn2cc(C(=O)c3ccccc3)c(=O)c3cc4c(cc32)OCCO4)cc1	.	.	.	.	-104*	.
CCCCN(C(=O)c1cccc(-n2cccc2)c1)c1c(N)n(Cc2ccccc2)c(=O)[nH]c1=O	.	.	-29%	-23%	-26	-8%
Cc1c(C(=O)N2CCc3ccccc32)oc2c1C(=O)CC(C)(C)C2	32*	69*	21%	?	76	20%
COc1ccc(Nc2nc3ccccc3c(=O)s2)c(OC)c1	-3	18	?	-7%	-31	?
N#CCC(CNc1ncc(C(F)(F)F)cc1Cl)OC(=O)c1ccc(Cl)cc1 (stereo unspecified)	-4	10	?	?	-62*	?
O=C(c1ccc(S(=O)(=O)Nc2ccc(F)cc2)cc1)N1CCN(C(=O)c2ccco2)CC1	-1	-13	7%	-20%	-69*	.
CC(=O)N/N=C(\N)c1nonc1N	6	23	17%	15%	-35	15%
c1ccc2oc(CCc3nc4ccccc4o3)nc2c1	15*	20	36%	1%	?	42%
COc1ccccc1NS(=O)(=O)c1ccc(C)c(NC(=O)C2CCCO2)c1 (stereo unspecified)	.	.	-15%	10%	0	-13%
CCOc1ccc(NC(=O)CN(C)C(=O)C2=COCCO2)cc1OCC	.	.	3%	49%	-14	39%
CN1CCN(S(=O)(=O)c2cccc(C(=O)Nc3sccc3C(N)=O)c2)CC1	.	.	13µM*	?	47	?
CCCSc1ncc(Cl)c(C(=O)Nc2c(C(=O)c3ccc(C)cc3)oc3ccccc23)n1	.	.	.	.	-24	.

Assay outcomes as filed in PubChem BioAssay.
